# Results published in PubChem BioAssay (Tox21).
# Records with an inconclusive call do not appear. Unmarked numbers belong to inactive results. Activity calls are given as the source filed them. The call rests on the fitted dose curve; in most records, active means well fitted activation curve with a large enough effect in the repeat runs; inconclusive means weak or mixed curves; inactive means no such curve, though single readings can be large or run the other way.
# Assay: qHTS assay for small molecules that induce genotoxicity in human embryonic kidney cells expressing luciferase-tagged ATAD5 (AID 651632); further: nearly all actives have a fitted effect of over 15% in size
# Conditions: HEK293T ATAD5-luciferase induction, 16 h; series mostly up to 83.3 µM; activation: at the top concentration
# Source text: U.S. Tox21 Program National Center for Advancing Translational Sciences [NCATS] NIH Chemical Genomics Center [NCGC] U.S. Environmental Protection Agency [EPA] National Institutes of Environmental Health Sciences [NIEHS] National Toxicology Program [NTP] U.S. Food and Drug Administration [FDA] Tox21 Assay Overview: As cancer cells divide rapidly and during every cell division they need to duplicate their genome by DNA replication. The failure to do so results in the cancer cell death. Based on this concept, many chemotherapeutic agents were developed but have limitations such as low efficacy and severe side effects etc. A new cell based assay was developed to find the compounds that effectively block DNA replication either by directly damaging DNA or by inhibiting other cellular mechanisms. Enhanced Level of Genome Instability Gene 1 (ELG1; human ATAD5) protein levels increase in response to various types of DNA damage. Using a luciferase reporter-gene tagged with ATAD5, a cell-based assay [developed by Kyungjae Myung, NHGRI, NIH] was used to measure the induction of ATAD5 in human embryonic kidney cells (HEK293T). So, increase in luciferase activity can be used to identify the compounds that cause genetic stress.
# Tox21 Assay Protocol Summary: For genotoxicity screening, 2,000 cells in 5 uL/well were dispensed into white, solid-bottom 1536-well plates using a Multidrop Combi (Thermo Scientific) dispenser. Following transfer of 23 nL compound or DMSO vehicle by a pin tool, the plates were incubated 16 hr at 37C and 5% CO2. 5 ul Amplite (AAT Bioquest, Inc.) was then added to each plate and following 30 min incubation at room temperature, luciferase activity was quantified on a ViewLux CCD-based plate reader.
# On the % scale 0 is the no-effect control and ±100 the full control effect; potency means the concentration at half of the fitted maximal effect.
SMILES,activation,Potency
Cc1ccc(S(=O)(=O)NC(=O)NN2CC3CCCC3C2)cc1 (stereo not given),0.569% [at 39.1 µM],
CCCCCCCCOCCC#N,1.09%,
O=C1CC2(CCCC2)CC(=O)N1CCNCC1COc2ccccc2O1 (stereo not given),-4.64%,
CCCCCCCOC(C)=O,4.69%,
CC/C=C/CCCCCCCCCCOC(C)=O,1.79%,
N#Cc1ccccc1C#N,1%,
Cc1cc(O)c(Cl)cc1C,-0.339%,
CCO/C=C1\N=C(c2ccccc2)OC1=O,2.71%,
Cc1nnc(C(=O)NC(C)(C)c2nc(C(=O)NCc3ccc(F)cc3)c(O)c(=O)n2C)o1,3.78%,
CC(=O)Oc1ccc(C(C)=O)cc1,2% [at 95.3 µM],
CC(=O)SC[C@@H](C)C(=O)N1CCC[C@H]1C(=O)N[C@@H](Cc1ccccc1)C(=O)O,3.35%,
CCC(=O)OCCOc1ccccc1,-0.615%,
O=C(O)CCC(=O)Nc1ccc(S(=O)(=O)Nc2nccs2)cc1,-1.31% [at 39.1 µM],
N[C@H]1C(O)O[C@H](CO)[C@@H](O)[C@@H]1O (stereo not given in full),-4.05%,
CC[N+](C)(CC)CC,1.2%,
NC(=O)CC[C@@H](N)C(=O)O,-6.83%,
CCCCS,-0.909% [at 95.3 µM],
CCCC(=O)OC,1.9%,
C[Si](C)(C)O[Si](O)(O)O,2.9%,
O=C(O)Cc1ccccc1Oc1ccc(Cl)cc1Cl,1.73%,

SMILES,activation,Potency
C=CC(=O)CC,-2.38% [at 95.3 µM],
Cc1ccc(O)c(C(=O)c2ccccc2)c1,-2.32% [at 95.3 µM],
NNC(=O)CCCCC(=O)NN,-0.418%,
N=C(N)S(=O)O,0.707%,
COc1cc(OC)cc(OC)c1,1.09%,
CC(=O)Nc1ccc(OCCOCCOc2ccc(NC(C)=O)cc2)cc1,3.35%,
COc1ccc2cc(CCC(C)=O)ccc2c1,,4.52 µM (active)
CCc1ncc(C)[nH]1,-1.84%,
CN1C(CCl)Nc2cc(Cl)c(S(N)(=O)=O)cc2S1(=O)=O (stereo not given),-4.16%,
N=C(N)N,1.25%,
Cc1ccc(N)nc1,1.31%,
C=CCCCCCCCCCCCCCC,1.37% [at 39.1 µM],
C=COCCCCO,1.24%,
C[C@@H]1CC[C@@]2(OC1)O[C@H]1C[C@H]3[C@@H]4CC[C@H]5C[C@@H](O)CC[C@]5(C)[C@H]4CC(=O)[C@]3(C)[C@H]1[C@@H]2C,-1.48% [at 39.1 µM],
CC(C)(C)C(=O)CCc1ccc(Cl)cc1,1%,
CCCCCC(CC)OC(=O)CCCOc1ccc(Cl)cc1Cl (stereo not given),0.829%,
C/C=C/C(=O)CCCC,1.97%,
C[n+]1ccccc1/C=N/O,1.81% [at 39.1 µM],
CCCCCCCCCCCCCCCCN(C)C,2.36% [at 8.08 µM],
CC(=O)OCC(=O)[C@@]1(O)CC[C@H]2[C@@H]3CCC4=CC(=O)C=C[C@]4(C)[C@H]3[C@@H](O)C[C@@]21C,8.5%,
